From PubChem BioAssay
Hits are enriched below; roughly 5.7% of the tested compounds scored in any of these assays.
HP1b binding inh: blocks HP1-beta chromodomain binding to methylated histone tails; Potency, µM (titrated, usually from 114 µM), hits mostly inhibitors; P83916; AID 540317; 390,000 tested, 0.56% active; AlphaScreen HP1-beta / biotin-H3K9me3 peptide binding; also: nearly all actives have a fitted effect of over 70% in size
Target sequence (P83916 whole entry, looked up): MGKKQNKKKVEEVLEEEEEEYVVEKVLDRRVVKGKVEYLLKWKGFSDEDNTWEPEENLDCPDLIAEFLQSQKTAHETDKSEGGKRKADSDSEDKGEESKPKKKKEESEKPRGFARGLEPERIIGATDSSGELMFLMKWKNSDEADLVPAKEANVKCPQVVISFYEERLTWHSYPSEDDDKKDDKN
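AlphaScreen: HP1-beta (50 nM) preformed 30 min with biotin-H3(1-18)K9me3 peptide (50 nM) in PBS pH 7.4, 0.01% Tween-20. Compound added for 30 min at RT, then streptavidin donor/nickel chelate acceptor beads (10 ug/mL) for 30 min.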
JMJD2E inh: JMJD2E (human) inhibition. JMJD2E catalytic domain, FDH-coupled NADH fluorescence (FDH is formaldehyde dehydrogenase). Potency, µM (highest dose often 57.1 µM), usual class: inhibitors. AID 2147. 230,000 tested, 1.6% active; active = well fitted inhibition curve with a large enough effect, not every such curve was filed as active; inconclusive = small, poorly fitted or top-dose-only effect, or another doubt; inactive = no such curve, though single readings can be large or run the other way; also: nearly all actives have a fitted effect of over 50% in size
L3MBTL1 inh: blocks human L3MBTL1. AlphaScreen L3MBTL1–H3K9me1 peptide binding. Q9Y468. 230,000 tested, 0.66% active. Potency, µM (series often up to 57.1 µM), hits mostly inhibitors; also: nearly all actives have a fitted effect of over 60% in size
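First, the protein-peptide complex forms for 30 min at room temperature (L3MBTL1 50 nM, biotinylated H3K9me1 peptide 75 nM). Next, compounds are pin-transferred and incubated 30 min. Finally, AlphaScreen beads are added and read after 30 min.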
BAZ2B block: inhibitors of human BAZ2B bromodomain; Q9UIF8; AlphaScreen BAZ2B-H3K14Ac peptide displacement; Potency, µM (titrated, usually from 114 µM), most hits filed as inhibitors; 360,000 tested, 4.4% active; AID 504333; also: nearly all actives have a fitted effect of over 60% in size
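AlphaScreen displacement: compounds (up to 110uM) incubated 30 min at room temperature with a preformed 50 nM BAZ2B/50 nM biotinylated H3K14Ac peptide complex in PBS pH 7.4 with Tween-20. Donor and acceptor beads at 10 ug/mL final added, 20 min light-protected before reading.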
JMJD2A Tudor: JMJD2A Tudor domain (human) inhibition | O75164 | AlphaScreen JMJD2A-Tudor / H3K4me3 peptide binding | Potency, µM (titrated, usually from 114 µM), hits mostly inhibitors | 390,000 tested, 4.4% active; also: nearly all actives have a fitted effect of over 50% in size
PI5P4Ka inh: inhibitors of human PI5P4K alpha; P48426; PI5P4Kalpha enzyme, ADP-Glo luminescence, 60 min; hits give low values; max response, %; 330,000 tested, 1.2% active; AID 652105; active = max response of -50% or lower; inconclusive = between -30% and -50%; inactive = -30% or higher; also: value at the top dose of about 77 µM
Target sequence (P48426 whole entry, looked up): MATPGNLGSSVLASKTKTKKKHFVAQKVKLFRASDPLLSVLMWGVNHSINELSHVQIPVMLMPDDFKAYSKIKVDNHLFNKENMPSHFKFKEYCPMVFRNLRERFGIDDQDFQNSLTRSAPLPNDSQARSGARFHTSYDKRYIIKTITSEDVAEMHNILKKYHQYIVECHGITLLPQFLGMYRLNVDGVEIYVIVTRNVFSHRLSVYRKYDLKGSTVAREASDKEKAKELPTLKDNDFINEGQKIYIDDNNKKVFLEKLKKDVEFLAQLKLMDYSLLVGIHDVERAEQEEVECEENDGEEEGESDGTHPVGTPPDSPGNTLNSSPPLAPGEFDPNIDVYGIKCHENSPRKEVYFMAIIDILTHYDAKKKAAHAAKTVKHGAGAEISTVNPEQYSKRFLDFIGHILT
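Compounds were pin-transferred onto PI5P4Kalpha and substrate in HEPES pH 7.4 buffer with EGTA, CHAPS and 5% DMSO. ATP (5 microM final) started the reaction, which ran 60 minutes at room temperature before ADP-Glo detection.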
A number is an active result; i = inactive; ? = inconclusive; nt = not tested or not shown; [ ] = another dose, or the depositor's remark. Unless noted, calls follow the shape of the dose curve; as a rule, active = well fitted inhibition curve with a large enough effect; inconclusive = small, poorly fitted or top-dose-only effect; inactive = no such curve, though single readings can be large or run the other way.

SMILES | HP1b binding inh | JMJD2E inh | L3MBTL1 inh | BAZ2B block | JMJD2A Tudor | PI5P4Ka inh
O=S(=O)(CCSc1ccc(C(F)(F)F)cn1)c1ccc(Cl)cc1 | i | i | i | i | i | i
O=C1ON=C(c2ccccc2)/C1=C/c1cccnc1 | i | i | i | i | i | i
COc1cc(/C=C2/C(=O)ON=C2C)cc(Cl)c1O | i | nt | nt | 56.2µM | i | -58.8
CCCOc1cccc(-c2cc(C(=O)NN)c3ccccc3n2)c1 | i | 11.2µM | i | i | i | i
CC(C)N(C(=O)C[n+]1ccsc1N)c1ccccc1 | i | i | nt | i | i | i
CCc1cc2c(cc3c(=O)n(CC(=O)NC4CCCCC4)ncn32)s1 | i | nt | nt | i | i | nt
Cc1cc2ccccn2c1C(=O)c1ccc(NN)c([N+](=O)[O-])c1 | 32µM | i | i | 18µM | 40µM | i
CC1CCC2(CC1)NC(=O)N(CC(=O)Nc1ccc3c(c1)OCCO3)C2=O (centres undefined) | i | i | i | i | i | i
COc1ccc(C2Nc3ccccc3C(=O)N2Cc2ccccc2)cc1COc1cccc(C(F)(F)F)c1 (centres undefined) | nt | nt | nt | nt | i | nt
CCCCCCCC1CC(/C(C)=N/NC(N)=O)OC1=O (centres undefined) | i | i | i | i | 39.8µM | i
Cc1cc2c(cc1C)N(C(=O)CCl)CCN2C(=O)CCl | i | nt | nt | nt | 40µM | i
CCN(CC)CCOCCOc1ccccc1F | i | i | nt | ? | i | nt
c1ccc(-c2ccccc2OCCOCCN2CCc3ccccc3C2)cc1 | i | i | i | i | i | i
COc1cc(/C=N/NS(=O)(=O)c2ccc(C)c([N+](=O)[O-])c2)cc([N+](=O)[O-])c1O | i | nt | i | 50.1µM | i | ?
CO/N=C/c1ccc(Sc2ccc(C)cc2)c([N+](=O)[O-])c1 | ? | i | nt | ? | ? | i
CCN1CCc2c(sc(NC(=O)c3ccc(S(=O)(=O)N(C)c4ccccc4)cc3)c2C(=O)NC)C1 | i | nt | nt | i | i | i
CCOc1ccc(S(=O)(=O)Nc2ccc(C(=O)N/N=C/c3c(C)nn(-c4ccccc4)c3N3CCCC3)cc2)cc1 | ? | ? | i | i | i | -74
COc1cc(-c2cc(=O)c3c(O)c(OC)c(OC)c(O)c3o2)ccc1O | i | 20µM | ? | ? | i | ?
CC(=O)c1ccc(N2CCN(S(=O)(=O)c3ccc(-c4cc(C(F)(F)F)on4)s3)CC2)cc1 | i | nt | nt | i | i | nt
Cc1ccc2c(=O)cc(C(=O)Nc3sc4c(c3C(=O)NCc3ccco3)CCCC4)oc2c1C | i | nt | nt | i | ? | nt
O=c1cc(Br)c(O)c(Br)cc1Br | ? | nt | nt | nt | 22.4µM | ?
Cc1ccccc1/C=C/C1=NCCN1 | ? | 18µM | i | ? | 20µM | i
Cc1ccc(-c2n[nH]c(=S)n2/N=C/C=C\c2ccccc2[N+](=O)[O-])cc1 | i | i | nt | ? | ? | i
N#C/C(=C\c1c[nH]c2ccccc12)C(=O)NC1CC1 | i | nt | i | i | i | i
CC(C)CCN(Cc1ccco1)C(=O)c1cc2c(s1)-c1ccccc1OC2 | i | nt | nt | i | i | nt
SMILES | HP1b binding inh | JMJD2E inh | L3MBTL1 inh | BAZ2B block | JMJD2A Tudor | PI5P4Ka inh
CN(/N=C/c1ccc([N+](=O)[O-])o1)c1ccccc1 | 35µM | i | i | 14µM | 32µM | i
COc1ccc(Br)c(C(=O)Nc2cc3c(cc2N2CCCC2)n(C)c(=O)c(=O)n3C)c1 | i | nt | nt | i | i | nt
CCOc1ccc(/C=C2\SC(=S)N(CC(=O)NCCCN3CCOCC3)C2=O)cc1 | i | nt | nt | i | ? | i
COc1c(C)cccc1C(=O)NC(=S)Nc1ccccc1N1CCCC1 | i | nt | nt | ? | 50.1µM | i
O=C(CCCN1C(=O)c2ccccc2C1=O)Nc1nncs1 | i | i | i | i | i | i
O=C(/C(N=Nc1cccc([N+](=O)[O-])c1)=C(/O)c1ccc(Br)cc1)C(F)(F)F | nt | i | i | 25.1µM | nt | nt
COc1ccc(-c2nc(-c3ccccc3)c(-c3ccc(O)cc3)[nH]2)cc1 | ? | nt | nt | 35µM | 28µM | nt
CCOC(=O)C1=C(CS(=O)(=O)c2ccc(C)cc2)NC(=O)NC1c1ccc(C(C)C)cc1 (centres undefined) | i | nt | nt | i | i | nt
COCCNCC#CCOc1ccc(OC)cc1 | ? | ? | nt | 50µM | 7.9µM | nt
O=C(COC(=O)c1ncc(Cl)c(Cl)c1Cl)NC1CCCCCC1 | i | nt | i | i | i | i
O=C1c2ccccc2S(=O)(=O)c2cc(N3CCN(C(=O)c4ccccc4)CC3)ccc21 | i | nt | nt | nt | i | i
CC1OC(Oc2c(-c3cc(O)c(O)c(O)c3)oc3cc(O)cc(O)c3c2=O)C(O)C(O)C1O (centres undefined) | i | i | ? | i | ? | ?
CCOc1ccccc1CNCc1c(C(=O)O)n(Cc2ccc(F)cc2)c2cc(C)ccc12 | i | nt | nt | i | i | nt
Cc1ccc(NC(=O)C2CCCN(c3nnc(C)c4c(C)n(-c5ccccc5)nc34)C2)cc1Cl (centres undefined) | i | nt | nt | ? | i | nt
CCCCC(=O)NC(c1cccc([N+](=O)[O-])c1)c1ccc2cccnc2c1O (centres undefined) | i | nt | nt | nt | 32µM | i
O=c1[nH]c(/C=C\c2ccc(O)cc2)nc(O)c1[N+](=O)[O-] | i | nt | i | i | i | -89
Cc1ccc(OCC(=O)Nc2ccccc2C(=O)OCc2cc(=O)n3nc(C4CC4)sc3n2)cc1 | i | nt | nt | i | i | nt
CCOCCCNCC(=O)Nc1ccccc1N1CCOCC1 | ? | i | i | 35.5µM | 3.98µM | nt
O=C(NNC(=S)Nc1ccc(Cl)c(Cl)c1)c1ccccn1 | i | i | i | 4.5µM | 25µM | i
CCOC(=O)C1CCN(c2nc(C)cc(C)c2C#N)CC1 | i | ? | i | i | i | i
Cc1ccc(S(=O)(=O)NCC(c2ccc(N(C)C)cc2)N2CCc3ccccc32)cc1 (centres undefined) | ? | nt | nt | 6.3µM | 14µM | nt
O=C(Nc1ccc([N+](=O)[O-])cc1)Nc1ccc(N2CCOCC2)c2nonc12 | ? | ? | nt | i | ? | i
Oc1ccccc1C=NNC(=S)Nc1ccc(F)cc1 | i | nt | nt | nt | 56µM | ?
Cc1cc(C)nc(NC(=O)CSc2nn(-c3ccccc3)c(=S)s2)n1 | i | i | i | 79.4µM | ? | i
COCc1cc(=O)[nH]c(=S)[nH]1 | i | i | i | i | 13µM | i
Cc1cccc(-n2cc(-c3ccccc3)c3c(=O)[nH]cnc32)c1 | ? | i | i | 45µM | 79µM | i
COC(=O)C1=C(C)N(Cc2ccccc2)C(=O)/C1=C\c1ccco1 | ? | i | ? | 18µM | ? | i
O=C1CCC(C(=O)OCc2cc(Cl)ccc2OC(F)F)N1 (centres undefined) | i | i | i | i | 39.8µM | i
